Results taken from ChEMBL document CHEMBL3988442, “University of Dundee, Small-Polar-MMV Screening Library” (2021).
Screen size: about 66,000 compounds; about 960 (1.5%) showed an effect of 50% or more. The list comes from a sample in which strong results are over-represented; it also holds similar structures and randomly drawn compounds.

Tested on: Trypanosoma brucei
Assay: Trypanosoma brucei 72 hour study
Assay type: functional, organism-based
Design: scale not given: in the data most compounds retested in dose-response had high values

Compound | Percent Effect (30.3 µM, […]) [%] | Percent Effect (30 µM, 30.03 µM) [%]
O=C(Nc1ccncc1)NC1CCN(c2ccccc2OC(F)F)C1 (stereo not given) | – | 57.33
COCCO[C@H]1CCN(C(=O)NC2CC2)[C@H]1Cc1cnn(C)c1 | – | -38.19
CCn1nnc2c1C(COCCN(C)C)CN(Cc1ccc(C)s1)C2.O=C(O)C(F)(F)F.O=C(O)C(F)(F)F (stereo not given) | -26.69 | –
Cc1c(Br)cc2c(c1C)OCC(N(C)C)C2=O (stereo not given) | 0.8254 | –
Cc1cc(C(=O)N2CCN(c3nc4c(C(C)C)cccc4s3)CC2)no1 | – | -24.13
CC(C)c1cc(=O)[nH]c(C(C)(C)N)n1.Cl | – | -29.56
Cl.O=C(c1ccccc1F)N1CC2(CCNCC2)c2cc(Cl)ccc21 | -26.55 | –
O=C(CCc1cccs1)N1CCc2[nH]nc(COc3ccccc3)c2C1 | – | 68.24
COc1ccc(C[C@H]2CN(C(=O)CN(C)C)CC[C@H]2OC)cc1.O=C(O)C(F)(F)F | 4.427 | –
Cc1nc(NCc2cccnc2)cc(C2COCCN2)n1 (stereo not given) | -2.285 | –
COc1cccc(-c2nc(C)c(C(=O)NCCC(=O)O)s2)c1 | – | -31.35
Fc1cccc(N2CCCC3(CN(Cc4cccnc4)CCO3)C2)c1.O=C(O)C(F)(F)F.O=C(O)C(F)(F)F.O=C(O)C(F)(F)F (stereo not given) | 86.99 | –
COC1CCN(C(=O)Cc2csc(-c3ncccn3)n2)CC1 | – | 9.896
COc1ccccc1CC1CCCN(CCC#N)C1 (stereo not given) | – | -5.815
CCc1ncc2c(n1)CN(Cc1cccc3c1OCCO3)CC2 | – | -15.38
CCCc1nnc(NCCc2noc(C3CCC3)n2)o1 | – | -16.87
O=C(CC1CCCC1)N1CCn2cc(Cn3cccn3)nc2C1.O=C(O)C(F)(F)F | -840.1 | –
O=C1NCC2(CCCN(Cc3ccccc3F)C2)Oc2ccccc21 (stereo not given) | -8.26 | –
Cc1ccnc(NC(=O)C2CCN(CCCc3cn[nH]c3)CC2)c1 | – | -19.03
Cc1c(C)n(Cc2ccccn2)c2nc3c(c(N)c12)CCCC3 | – | 14.96
Cc1nn(C)c2nc(-c3ccccn3)nc(NC[C@@H]3CCCO3)c12 | – | -82.13
COc1ccc(C)cc1NC(=O)Nc1cnc(N2CCOCC2)nc1 | – | -0.7377
CC(C)N(C)Cc1cnc2n1CCN(CCc1ccccc1)C2.O=C(O)C(F)(F)F.O=C(O)C(F)(F)F | – | 55.49
O=C(O)C(F)(F)F.O=C(O)C(F)(F)F.O=C(c1ccncc1)N1CCC2(CC1)CCN(Cc1ccccn1)C2=O | – | -9.957
CC(C)CCN1C[C@H]2C[C@H](C(=O)NCc3ccccc3)[C@@H](C1)O2.O=C(O)C(F)(F)F | – | 29.18
